# Laboratory results from the supplement of paper PMC10849652.
# About 8,800 targets were measured; listed, in parts, are those with a hit and a random draw of the rest. About 0.5% of all pairs of compound and target were hits. Values without a mark were called inactive.
# Key:
# Test in all cases: log2 fold change, soluble protein after heating vs DMSO (PISA); higher = thermal stabilisation; K562 lysate, 10 uM; active = over 0.2 and 3.5 SD of the protein, either way, in both replicates (recomputed)
# [1] = compound: C=CC(=O)N1CCC[C@@H](n2nc(-c3ccc(Oc4ccccc4)cc3)c3c(N)ncnc32)C1 [ibrutinib]
# Outline: (§1)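 The values are log-two fold changes in thermal stability compared with solvent controls and come from duplicates. They were obtained by TMTpro 16plex LC-MS/MS, with channel sums equalised, on the supernatant after 21,000xg for 90 min. That supernatant came from crude K562 extract at 1 mg/mL protein treated with 10 μM compound for 30 min, heated for 3 min across 48°C-58°C, pooled and brought to 0.5% NP-40 at 4°C.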
# [2] = compound: CC(=O)c1cnc2ccc(-c3cc(Cl)c(O)c(Cl)c3)nc2c1N[C@H]1CC[C@H](CN(C)C)CC1
# Outline: as §1
# [3] = compound: CC(C)(C)Cn1c(N)nc2ccc(-c3[nH]c(C(C)(C)C)nc3-c3ccc(F)cc3)nc21 [ralimetinib]
# Outline: as §1
# [4] = compound: CC(C)(O)CC(=O)NCCn1ccc2ncnc(Nc3ccc(Oc4cccc(C(F)(F)F)c4)c(Cl)c3)c21
# Outline: as §1
# [5] = compound: CC(C)C1=C2N=C(C=C(N2N=C1)NCC3=CC=CC=C3)NCCCCCCN
# Outline: as §1
# [6] = compound: CC1=C(C(CC(=O)N1)C2=CC=C(C=C2)C(F)(F)F)C(=O)NC3=C(C=C4C(=C3)C=NN4)F
# Outline: as §1
# [7] = compound: CC1=C(C2=C(C=C1)C(=O)C3=CC=CC=C3N2CCCN)C
# Outline: as §1
# [8] = compound: CC1=C(C=C(C=C1)NC(=O)C2=CC(=CC=C2)C(C)(C)C#N)NC3=CC4=C(C=C3)N=CN(C4=O)C
# Outline: as §1
# [9] = compound: CC1=C(C=C(C=C1)NC(=O)C2=CC(=CC=C2)N(C)C)NC(=O)C3=CC=C(C=C3)O
# Outline: as §1
# [10] = compound: CC1=CC=C(C=C1)SC2=C3C=C(SC3=CN=C2)C(=O)N
# Outline: as §1
# Chain of UniProt P50750 (P50750 whole entry, looked up): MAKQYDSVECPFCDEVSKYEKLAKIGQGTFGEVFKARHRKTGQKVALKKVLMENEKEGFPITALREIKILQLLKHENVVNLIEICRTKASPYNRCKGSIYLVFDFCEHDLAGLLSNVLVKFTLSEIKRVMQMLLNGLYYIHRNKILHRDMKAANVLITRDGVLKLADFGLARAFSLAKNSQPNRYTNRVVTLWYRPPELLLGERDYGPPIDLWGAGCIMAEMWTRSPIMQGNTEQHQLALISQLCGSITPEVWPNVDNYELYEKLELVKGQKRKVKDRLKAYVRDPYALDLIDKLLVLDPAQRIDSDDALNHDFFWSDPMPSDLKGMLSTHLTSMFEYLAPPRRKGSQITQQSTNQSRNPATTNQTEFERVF
# Chain of UniProt Q14839 (Q14839 whole entry, looked up): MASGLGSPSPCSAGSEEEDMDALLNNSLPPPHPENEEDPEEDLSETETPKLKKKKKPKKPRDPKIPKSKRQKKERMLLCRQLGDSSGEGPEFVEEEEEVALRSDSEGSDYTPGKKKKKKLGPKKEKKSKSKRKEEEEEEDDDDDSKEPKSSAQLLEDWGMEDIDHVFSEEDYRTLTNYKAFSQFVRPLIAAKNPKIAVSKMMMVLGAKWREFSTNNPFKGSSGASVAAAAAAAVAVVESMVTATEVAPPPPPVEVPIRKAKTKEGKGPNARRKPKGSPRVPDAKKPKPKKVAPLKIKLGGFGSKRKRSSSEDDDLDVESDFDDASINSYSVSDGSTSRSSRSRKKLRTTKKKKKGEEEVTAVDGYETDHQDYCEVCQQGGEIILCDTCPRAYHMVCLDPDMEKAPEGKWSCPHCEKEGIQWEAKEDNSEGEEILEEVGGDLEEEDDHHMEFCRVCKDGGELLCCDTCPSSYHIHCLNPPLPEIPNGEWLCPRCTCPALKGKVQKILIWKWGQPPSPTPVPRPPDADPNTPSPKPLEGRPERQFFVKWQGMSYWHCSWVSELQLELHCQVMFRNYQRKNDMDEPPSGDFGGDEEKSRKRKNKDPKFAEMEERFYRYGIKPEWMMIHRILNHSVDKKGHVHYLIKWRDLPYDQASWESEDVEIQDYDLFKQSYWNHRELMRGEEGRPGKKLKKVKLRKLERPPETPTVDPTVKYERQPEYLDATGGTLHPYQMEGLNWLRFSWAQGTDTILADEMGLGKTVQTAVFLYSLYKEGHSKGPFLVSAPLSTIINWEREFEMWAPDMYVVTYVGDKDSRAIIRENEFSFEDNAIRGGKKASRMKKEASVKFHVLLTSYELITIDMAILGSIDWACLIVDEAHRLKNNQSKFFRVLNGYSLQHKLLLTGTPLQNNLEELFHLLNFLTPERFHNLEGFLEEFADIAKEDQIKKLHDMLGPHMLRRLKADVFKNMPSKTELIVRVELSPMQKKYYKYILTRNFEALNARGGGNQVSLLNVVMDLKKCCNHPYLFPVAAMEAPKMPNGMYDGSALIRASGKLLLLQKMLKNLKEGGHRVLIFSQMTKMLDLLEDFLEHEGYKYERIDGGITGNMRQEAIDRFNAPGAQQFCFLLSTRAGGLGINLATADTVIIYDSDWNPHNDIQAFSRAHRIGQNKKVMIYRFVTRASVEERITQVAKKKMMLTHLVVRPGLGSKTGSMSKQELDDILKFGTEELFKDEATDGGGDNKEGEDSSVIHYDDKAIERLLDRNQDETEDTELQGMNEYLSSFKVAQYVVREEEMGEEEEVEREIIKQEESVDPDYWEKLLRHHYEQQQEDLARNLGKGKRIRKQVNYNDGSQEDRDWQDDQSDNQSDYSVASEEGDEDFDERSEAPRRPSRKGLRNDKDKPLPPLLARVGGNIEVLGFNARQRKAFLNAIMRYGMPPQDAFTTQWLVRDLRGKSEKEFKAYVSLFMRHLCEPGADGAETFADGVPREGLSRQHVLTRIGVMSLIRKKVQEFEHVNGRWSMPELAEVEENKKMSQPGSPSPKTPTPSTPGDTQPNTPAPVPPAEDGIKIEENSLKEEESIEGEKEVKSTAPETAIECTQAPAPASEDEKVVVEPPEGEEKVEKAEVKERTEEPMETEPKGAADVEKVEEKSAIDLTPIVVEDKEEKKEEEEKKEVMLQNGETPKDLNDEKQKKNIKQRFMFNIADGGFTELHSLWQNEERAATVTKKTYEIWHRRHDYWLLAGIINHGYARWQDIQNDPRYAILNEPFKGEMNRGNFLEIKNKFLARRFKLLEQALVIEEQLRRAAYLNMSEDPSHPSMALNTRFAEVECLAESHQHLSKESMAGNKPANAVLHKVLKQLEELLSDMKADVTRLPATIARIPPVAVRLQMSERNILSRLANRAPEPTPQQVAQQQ
# Chain of UniProt O00748 (O00748 whole entry, looked up): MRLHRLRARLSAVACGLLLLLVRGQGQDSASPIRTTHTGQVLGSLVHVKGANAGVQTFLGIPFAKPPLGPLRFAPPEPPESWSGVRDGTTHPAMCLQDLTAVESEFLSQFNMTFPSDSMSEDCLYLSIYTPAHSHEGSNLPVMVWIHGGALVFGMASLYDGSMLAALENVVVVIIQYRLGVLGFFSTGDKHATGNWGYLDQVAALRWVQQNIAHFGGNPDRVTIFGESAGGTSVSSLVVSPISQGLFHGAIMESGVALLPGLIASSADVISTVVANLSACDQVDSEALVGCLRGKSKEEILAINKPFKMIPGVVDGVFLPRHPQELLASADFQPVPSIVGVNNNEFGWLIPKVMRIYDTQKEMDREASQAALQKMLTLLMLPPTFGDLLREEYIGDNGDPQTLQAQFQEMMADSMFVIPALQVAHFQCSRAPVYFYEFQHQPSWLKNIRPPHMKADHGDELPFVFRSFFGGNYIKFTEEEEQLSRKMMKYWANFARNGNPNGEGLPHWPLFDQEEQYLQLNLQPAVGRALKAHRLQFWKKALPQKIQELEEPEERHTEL
# Chain of UniProt P49336 (P49336 whole entry, looked up): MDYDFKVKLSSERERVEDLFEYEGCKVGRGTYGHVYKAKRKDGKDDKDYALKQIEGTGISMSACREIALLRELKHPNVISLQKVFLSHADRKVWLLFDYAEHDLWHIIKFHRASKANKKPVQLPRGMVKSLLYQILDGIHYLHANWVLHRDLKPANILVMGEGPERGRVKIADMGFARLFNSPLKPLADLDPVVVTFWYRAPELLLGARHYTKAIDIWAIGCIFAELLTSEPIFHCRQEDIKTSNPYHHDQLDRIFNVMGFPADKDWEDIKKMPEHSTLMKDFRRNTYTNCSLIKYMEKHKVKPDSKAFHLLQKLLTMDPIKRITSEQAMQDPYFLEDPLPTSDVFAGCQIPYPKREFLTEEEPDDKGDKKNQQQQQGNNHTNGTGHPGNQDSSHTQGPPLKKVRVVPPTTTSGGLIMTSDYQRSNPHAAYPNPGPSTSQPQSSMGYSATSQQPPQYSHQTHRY
# Chain of UniProt Q9UQ88 (Q9UQ88 whole entry, looked up): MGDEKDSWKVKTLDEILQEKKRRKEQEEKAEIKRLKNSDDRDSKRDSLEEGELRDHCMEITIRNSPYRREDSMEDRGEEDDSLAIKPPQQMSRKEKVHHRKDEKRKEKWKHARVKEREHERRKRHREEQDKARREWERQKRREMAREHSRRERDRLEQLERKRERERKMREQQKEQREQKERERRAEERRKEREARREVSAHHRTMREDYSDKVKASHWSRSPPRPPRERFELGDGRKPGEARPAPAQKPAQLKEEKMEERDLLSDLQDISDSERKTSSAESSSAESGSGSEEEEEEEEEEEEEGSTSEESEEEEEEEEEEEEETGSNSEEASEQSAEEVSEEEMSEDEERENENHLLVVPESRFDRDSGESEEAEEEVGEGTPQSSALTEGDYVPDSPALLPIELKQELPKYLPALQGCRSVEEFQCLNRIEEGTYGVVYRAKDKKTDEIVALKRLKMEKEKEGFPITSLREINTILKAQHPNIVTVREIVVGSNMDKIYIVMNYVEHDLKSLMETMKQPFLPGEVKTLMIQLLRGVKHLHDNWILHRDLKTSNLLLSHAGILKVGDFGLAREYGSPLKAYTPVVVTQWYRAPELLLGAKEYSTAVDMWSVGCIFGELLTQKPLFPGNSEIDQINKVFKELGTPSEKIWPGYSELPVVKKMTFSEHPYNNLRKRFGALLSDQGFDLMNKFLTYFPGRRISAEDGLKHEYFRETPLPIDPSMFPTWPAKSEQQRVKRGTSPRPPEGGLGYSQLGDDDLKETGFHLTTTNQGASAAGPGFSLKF
# Chain of UniProt Q92879 (Q92879 whole entry, looked up): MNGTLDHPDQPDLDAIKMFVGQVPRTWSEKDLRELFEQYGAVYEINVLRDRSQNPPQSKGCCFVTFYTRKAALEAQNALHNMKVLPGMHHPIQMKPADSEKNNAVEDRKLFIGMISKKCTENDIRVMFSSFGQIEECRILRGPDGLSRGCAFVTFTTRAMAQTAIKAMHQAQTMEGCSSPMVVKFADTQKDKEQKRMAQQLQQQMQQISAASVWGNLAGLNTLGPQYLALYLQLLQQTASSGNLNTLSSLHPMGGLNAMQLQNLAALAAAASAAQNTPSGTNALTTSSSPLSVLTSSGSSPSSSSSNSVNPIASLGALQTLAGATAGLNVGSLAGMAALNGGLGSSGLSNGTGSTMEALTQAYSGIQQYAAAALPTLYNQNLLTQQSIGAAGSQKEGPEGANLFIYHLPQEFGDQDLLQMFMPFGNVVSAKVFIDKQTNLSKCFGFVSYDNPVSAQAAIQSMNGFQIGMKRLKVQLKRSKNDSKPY
# Chain of UniProt Q8N4J0 (Q8N4J0 whole entry, looked up): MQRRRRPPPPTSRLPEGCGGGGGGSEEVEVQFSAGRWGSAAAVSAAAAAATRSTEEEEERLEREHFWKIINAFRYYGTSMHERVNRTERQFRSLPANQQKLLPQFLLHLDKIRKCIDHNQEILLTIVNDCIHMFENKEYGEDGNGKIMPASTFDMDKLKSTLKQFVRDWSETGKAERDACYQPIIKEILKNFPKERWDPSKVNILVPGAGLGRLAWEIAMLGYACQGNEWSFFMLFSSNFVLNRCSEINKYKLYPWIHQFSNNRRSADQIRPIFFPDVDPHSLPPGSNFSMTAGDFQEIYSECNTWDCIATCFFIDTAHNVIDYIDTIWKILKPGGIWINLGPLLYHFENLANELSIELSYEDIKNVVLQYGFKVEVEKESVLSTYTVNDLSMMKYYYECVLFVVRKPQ
Target,log2 fold change [1],log2 fold change [2],log2 fold change [3],log2 fold change [4],log2 fold change [5],log2 fold change [6],log2 fold change [7],log2 fold change [8],log2 fold change [9],log2 fold change [10]
CCNYL1 (UniProt Q8N7R7),0.047,0.007,0.019,-0.032,0.012,0.027,-0.023,0.028,-0.027,-0.006
CALM2 (UniProt P0DP24),0.262,0.004,-0.014,-0.238,-0.07,-0.044,-0.101,-0.013,-0.099,0.004
BNIP1 (UniProt Q12981),0.038,0.005,0.01,-0.011,0.051,0.046,0.005,0.002,0.024,0.012
CEPT1 (UniProt Q9Y6K0),0.011,0.061,0.009,-0.003,0.032,0.004,-0.008,0.026,0,0.024
CAPN15 (UniProt O75808),0.037,-0.065,0.09,0.008,-0.002,0.025,0.019,0.086,0.007,0.046
CDK2 (UniProt P24941),-0.031,0.362 (active),-0.038,0.006,-0.036,-0.026,-0.016,-0.017,-0.003,-0.015
AURKAIP1 (UniProt Q9NWT8),-0.055,-0.095,-0.363,-0.222,0.021,0.029,-0.012,0.135,-0.417 (active),-0.013
CDK8 (UniProt P49336),0.006,0.097,-0.041,-0.011,-0.073,-0.058,0.095,0.088,0.016,0.16
CDK11A (UniProt Q9UQ88),0.022,0.414 (active),0.003,0.056,-0.036,-0.03,-0.022,0.002,0.025,-0.014
CDK9 isoform 2 (UniProt P50750),-0.042,0.269,0.013,0.026,-0.092,-0.026,-0.021,-0.032,0.004,-0.021
BET1 (UniProt O15155),-0.03,0.041,-0.085,0.01,0.035,0.033,-0.01,-0.019,0.001,-0.001
CDKN2AIP (UniProt Q9NXV6),-0.003,-0.038,-0.013,0.029,-0.04,-0.009,0.03,0.004,-0.019,-0.009
CDKN1C (UniProt P49918),0.002,-0.001,0.055,-0.045,0.077,0.017,0.006,-0.032,0.023,0.005
CCNC (UniProt P24863),-0.04,0.087,0.026,0.011,0.02,-0.05,0.034,0.061,0.016,0.184
CAMKK2 (UniProt Q96RR4),0.052,0.231 (active),0.035,-0.005,0.019,-0.011,-0.005,-0.031,0.005,0.014
BOLA2 (UniProt Q9H3K6),-0.01,0.02,-0.025,0.008,-0.025,-0.059,0.038,-0.029,-0.022,0.039
CHD3 isoform 3 (UniProt Q12873),-0.003,0.021,-0.01,-0.021,-0.001,0.019,-0.018,0,-0.013,0.007
CD63 (UniProt P08962),-0.012,-0.063,0.078,-0.023,0.017,0.005,0.049,0,0.039,0.023
BPHL (UniProt Q86WA6),-0.073,-0.016,0.047,0.06,-0.045,0,-0.015,0.025,-0.004,-0.002
CAMLG (UniProt P49069),-0.019,-0.003,0.084,-0.023,0.009,-0.068,-0.024,-0.028,0.004,-0.012
CHD4 isoform 2 (UniProt Q14839),-0.003,-0.008,0.026,0.011,0.025,0.001,-0.037,0.004,0.006,0.022
CARNMT1 (UniProt Q8N4J0),-0.014,-0.003,-0.007,-0.056,-0.041,0.004,-0.014,0.082,-0.043,-0.006
C3 (UniProt P01024),-0.047,-0.011,-0.077,-0.032,0.865,0.243,-0.004,0.01,0.026,0.001
ATP6V0A2 (UniProt Q9Y487),0.016,-0.017,0,-0.073,-0.077,0.007,-0.014,0.041,-0.032,0.012
CCT6A (UniProt P40227),0.017,-0.005,-0.007,0.022,-0.013,-0.014,0.003,-0.016,-0.014,0.018
CES2 isoform 4 (UniProt O00748),0.431 (active),-0.048,-0.031,0.057,-0.004,0.202,-0.128,0.079,-0.019,-0.025
CELF1 isoform 4 (UniProt Q92879),0.027,-0.027,0.034,-0.004,0.033,0.072,0.016,-0.331 (active),0,0.025
BCR (UniProt P11274),-0.026,0.037,0.025,-0.025,0.014,-0.001,-0.032,0.025,0,0.017
CDK5 (UniProt Q00535),0.015,0.53 (active),0.004,-0.023,-0.032,-0.034,-0.006,-0.052,0.023,-0.058
CHD1L (UniProt Q86WJ1),-0.032,0.03,0.024,-0.011,-0.001,0.008,-0.043,0.029,0.061,0.019
